This note sets out measurements from PubChem BioAssay.

The structures appear in SMILES notation. Calls of active or inactive are those of the source. Unless noted, no rule for the calls is given here.

For test [1], the system named is Wnt5a (protein binding on small-molecule microarray). Put plainly: Wnt5a binders on small-molecule microarray, primary screen, biophysical, 635/667 nm fluorescence (AID 1142).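 Also: fluorescence read at 667 nm with signal to noise per printed feature.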 Particulars: 635 nm fluorescence, higher = more signal.
Test [2] is described as follows: cell viability in Huh7 cells, primary screen, cytotoxicity control for HCV replication inhibitor project, CellTiter-Glo luminescence, basal, 48 h (AID 1143).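 Also: Huh7 hepatoma cells carrying a hepatitis C replication reporter with no stimulus; test concentration not given here.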 Particulars: Huh7 HCV replicon, higher = more signal, called active from +8 up or from −8 down.
Test [3] can be described thus: P. aeruginosa biofilm formation inhibitors, primary screen, PAO1 strain, BacTiter-Glo luminescence, LB-PBS (AID 1144). To be noted: 12 h, higher = more signal.
Test [4] can be described thus: CREB reporter modulators without forskolin, primary screen, cell-based, PC12, CRE-LacZ reporter, unstimulated (AID 1145). To be noted: no forskolin, luminescence, 4.5 h, higher = more signal, called active from +8 up or from −8 down.
The nature of test [5]: CREB reporter modulators under forskolin, primary screen, cell-based, PC12, CRE-LacZ reporter, forskolin-stimulated (AID 1146).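 Also: PC12 cells with 6xCRE LacZ reporter stimulated by forskolin 10 µM; beta-galactosidase reporter signal reflecting CREB driven transcription.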 To be noted: luminescence, 4.5 h, higher = more signal, called active from +8 up or from −8 down.
Test [6] deals with Streptavidin (Streptomyces avidinii) (UniProt P22629). Description: streptavidin binders on small-molecule microarray, primary screen, artefact control for SMM compound annotation, biophysical, 635/667 nm fluorescence (AID 1147).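 Also: signal reflects streptavidin binding to arrayed compounds as a control protein.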 Particulars: streptavidin binding, higher = more signal.
Chain of Streptavidin (Streptomyces avidinii) (P22629 whole entry, looked up): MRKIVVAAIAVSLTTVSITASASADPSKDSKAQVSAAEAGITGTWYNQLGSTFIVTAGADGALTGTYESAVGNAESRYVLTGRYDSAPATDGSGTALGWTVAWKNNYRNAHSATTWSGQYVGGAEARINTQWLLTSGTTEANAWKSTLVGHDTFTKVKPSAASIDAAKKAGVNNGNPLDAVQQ
The nature of test [7]: small-molecule binders of probe aInhba, primary screen, biochemical, small-molecule microarray, 635/667 nm fluorescence (AID 1148).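 Also: score merges 667nm spot fluorescence with signal-to-noise for antibody binding to printed compounds.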 Particulars: higher = more signal.
Test [8] has as its target Torsin-1A (Homo sapiens) (UniProt O14656). Description: torsin A binders from cell lysate, primary screen, small-molecule microarray, wild-type, 635/667 nm (AID 1149). Particulars: COS7 hTOR1A-WT lysate, 635 nm fluorescence, higher = more signal.
Test [9] shares this target. Put plainly: small-molecule binders of mutant TOR1A in lysate, primary screen, cell lysate, small-molecule microarray, COS7 lysate, 635/667 nm fluorescence (AID 1150).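 Also: score pools 667 nm emission and signal to noise measuring lysate protein binding.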 To be noted: COS7 hTOR1A mutant lysate, 635 nm fluorescence, higher = more signal.
Test [10] deals with Sonic hedgehog protein (Shh). Description: small-molecule binders of Shh protein, primary screen, biochemical, small-molecule microarray, 635/667 nm fluorescence (AID 1151).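 Also: Shh protein binding to compounds spotted on small-molecule microarray slides; score combines spot fluorescence intensity with signal-to-noise across triplicate slides.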 To be noted: small-molecule microarray binding, 635 nm fluorescence; higher = more signal.
Test [11] can be described thus: E. coli DRC41 culture turbidity changes, primary screen, E. coli filamentation inducer project, strain DRC41, OD650, 48 h (AID 1152).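 Also: E. coli MC1000 strain DRC41 lacking acrAB efflux pump and sulA.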 Particulars: E. coli DRC41 (acrAB sulA), higher = more signal, called active from +8 up or from −8 down.
Test [12] in a line: small-molecule binders of probe aLefty1, primary screen, biochemical, small-molecule microarray, 635/667 nm fluorescence (AID 1153).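 Also: score merges spot fluorescence with signal-to-noise ratio from the scanned slide images.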 To be noted: higher = more signal.
Test [13] in a line: PSAC antagonists in infected red cells, primary screen, cell-based, P. falciparum Indochina, OD700, 1 h (AID 1154). To be noted: P. falciparum Indochina infected RBC osmotic lysis, higher = more signal, called active from +8 up or from −8 down.
Test [14] is described as follows: PSAC antagonists in infected red cells, primary screen, cell-based, P. falciparum Indochina, OD700, 2 h (AID 1155).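 Also: lysis reports solute entry through the parasite surface anion channel PSAC; channel blockers reduce lysis of infected cells.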 Particulars: P. falciparum Indochina infected erythrocytes, osmotic lysis OD700; higher = more signal, called active from +8 up or from −8 down.
A short description of test [15]: osmotic lysis modulators in infected erythrocytes, primary screen, PSAC antagonist project, cell-based, P. falciparum Indochina, OD700, 3 h (AID 1156). To be noted: higher = more signal, called active from +8 up or from −8 down.
The nature of test [16]: PSAC antagonists in infected red cells, primary screen, cell-based, P. falciparum Indochina, OD700, 18 h (AID 1157). Particulars: P. falciparum Indochina infected erythrocytes, osmotic lysis OD700, 18 h; higher = more signal, called active from +8 up or from −8 down.
A short description of test [17]: modulators of S6 phosphorylation in cells, primary screen, cell-based, A549, cytoblot, luminescence, serum-stimulated (AID 1158).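 Also: serum-stimulated A549 lung adenocarcinoma cells; signal is phosphorylated S6 detected by cytoblot immunostaining with HRP secondary.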 To be noted: A549 phospho-S6 cytoblot, 5 h, higher = more signal.
The target of test [18] is NADPH oxidase 2 (Homo sapiens) (UniProt P04839). Description: NOX2-dependent H2O2 signal modulators, primary screen, NOX inhibitor project, cell-based, HEK293-NOX2, PMA-stimulated, Amplex Red fluorescence (AID 1159). Also: test concentration not given here. To be noted: 45 min, higher = more signal, called active from +8 up or from −8 down.
Chain of NADPH oxidase 2 (Homo sapiens) (P04839 whole entry, looked up): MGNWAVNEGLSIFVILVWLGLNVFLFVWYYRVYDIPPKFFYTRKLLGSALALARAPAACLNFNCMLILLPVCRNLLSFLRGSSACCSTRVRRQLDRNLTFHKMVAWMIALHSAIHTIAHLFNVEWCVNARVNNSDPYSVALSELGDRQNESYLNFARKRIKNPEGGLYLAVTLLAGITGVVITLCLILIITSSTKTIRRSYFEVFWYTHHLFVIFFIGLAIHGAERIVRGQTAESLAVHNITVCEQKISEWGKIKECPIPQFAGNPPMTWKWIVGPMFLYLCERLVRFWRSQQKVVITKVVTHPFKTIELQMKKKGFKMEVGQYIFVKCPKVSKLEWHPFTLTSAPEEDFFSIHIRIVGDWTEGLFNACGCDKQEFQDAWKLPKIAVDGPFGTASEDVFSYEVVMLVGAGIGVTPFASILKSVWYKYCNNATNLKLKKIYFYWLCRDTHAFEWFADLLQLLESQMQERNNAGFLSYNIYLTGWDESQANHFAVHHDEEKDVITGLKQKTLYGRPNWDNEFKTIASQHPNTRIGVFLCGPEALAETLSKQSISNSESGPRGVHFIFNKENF
For test [19], the target named is NADPH oxidase 4 (Homo sapiens) (UniProt Q9NPH5). Put plainly: NOX4-dependent H2O2 signal modulators, primary screen, NOX inhibitor project, cell-based, HEK293-NOX4, tetracycline-induced, Amplex Red fluorescence (AID 1160). Particulars: 45 min, higher = more signal, called active from +8 up or from −8 down.
Chain of NADPH oxidase 4 (Homo sapiens) (Q9NPH5 whole entry, looked up): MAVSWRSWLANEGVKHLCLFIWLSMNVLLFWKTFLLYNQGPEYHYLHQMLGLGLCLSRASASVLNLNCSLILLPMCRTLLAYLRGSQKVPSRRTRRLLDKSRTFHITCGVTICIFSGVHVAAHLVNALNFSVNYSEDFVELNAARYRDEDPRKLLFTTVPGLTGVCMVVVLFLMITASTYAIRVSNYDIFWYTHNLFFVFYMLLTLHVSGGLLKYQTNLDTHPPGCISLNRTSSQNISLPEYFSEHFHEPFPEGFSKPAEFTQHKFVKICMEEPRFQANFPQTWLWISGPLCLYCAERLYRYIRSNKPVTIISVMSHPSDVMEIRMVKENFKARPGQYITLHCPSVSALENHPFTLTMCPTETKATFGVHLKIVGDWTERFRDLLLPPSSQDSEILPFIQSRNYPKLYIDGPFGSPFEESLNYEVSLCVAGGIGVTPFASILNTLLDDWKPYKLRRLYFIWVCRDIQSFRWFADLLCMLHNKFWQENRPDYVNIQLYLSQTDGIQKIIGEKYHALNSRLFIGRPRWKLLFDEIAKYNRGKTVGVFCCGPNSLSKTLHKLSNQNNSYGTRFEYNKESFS
Test [20] addresses NADPH oxidase 5 (Homo sapiens) (UniProt Q96PH1). Put plainly: NOX5-dependent H2O2 signal modulators, primary screen, NOX inhibitor project, cell-based, HEK293-NOX5, Amplex Red fluorescence (AID 1161). To be noted: HEK293-NOX5, ionomycin, 45 min, higher = more signal.

Chain of NADPH oxidase 5 (Homo sapiens) (Q96PH1 whole entry, looked up): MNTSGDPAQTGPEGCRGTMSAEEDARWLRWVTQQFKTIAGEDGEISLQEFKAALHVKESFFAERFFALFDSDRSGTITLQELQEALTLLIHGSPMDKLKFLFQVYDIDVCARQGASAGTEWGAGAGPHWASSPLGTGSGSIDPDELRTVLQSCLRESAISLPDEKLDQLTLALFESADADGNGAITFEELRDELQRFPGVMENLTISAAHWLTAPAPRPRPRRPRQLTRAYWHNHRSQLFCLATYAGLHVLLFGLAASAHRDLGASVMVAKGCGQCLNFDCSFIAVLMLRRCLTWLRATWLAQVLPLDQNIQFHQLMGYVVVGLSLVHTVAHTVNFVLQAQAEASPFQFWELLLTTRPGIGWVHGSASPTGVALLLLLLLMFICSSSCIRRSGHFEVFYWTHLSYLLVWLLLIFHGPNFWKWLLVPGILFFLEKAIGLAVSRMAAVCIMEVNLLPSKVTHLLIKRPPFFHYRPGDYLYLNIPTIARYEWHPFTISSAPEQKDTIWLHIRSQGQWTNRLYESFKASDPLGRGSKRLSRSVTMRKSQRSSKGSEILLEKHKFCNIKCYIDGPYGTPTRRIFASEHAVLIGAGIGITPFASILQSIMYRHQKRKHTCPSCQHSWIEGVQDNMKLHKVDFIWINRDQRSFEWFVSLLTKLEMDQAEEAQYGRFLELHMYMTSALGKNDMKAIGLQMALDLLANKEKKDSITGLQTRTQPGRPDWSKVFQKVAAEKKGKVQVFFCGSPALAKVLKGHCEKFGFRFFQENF
Chain of Torsin-1A (Homo sapiens) (O14656 whole entry, looked up): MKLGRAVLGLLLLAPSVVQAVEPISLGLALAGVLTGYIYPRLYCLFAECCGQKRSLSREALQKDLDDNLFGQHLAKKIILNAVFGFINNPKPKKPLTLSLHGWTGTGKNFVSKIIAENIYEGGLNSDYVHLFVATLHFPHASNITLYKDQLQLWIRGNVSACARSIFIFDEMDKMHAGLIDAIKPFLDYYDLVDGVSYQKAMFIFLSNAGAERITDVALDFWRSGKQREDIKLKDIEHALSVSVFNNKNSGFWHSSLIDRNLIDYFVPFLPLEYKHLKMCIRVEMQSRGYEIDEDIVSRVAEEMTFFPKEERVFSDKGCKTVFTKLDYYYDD

Turning to `CCOC(=O)C=Cc1ccccc1O`, the composite z-score worked out at 0.0265 in test [1]; 0.486 in test [6]; 0.0051 in [7]; 0.399 in [8]; 0.146 in [9]; 0.158 in test [10]. This molecule came in with a composite z-score in test [12] of 0.135. The z-score in test [2] was -4.76 (inactive); in [3], -0.203 (inactive); in test [4], -0.471 (inactive); in test [5], -0.586 (inactive); in test [11] it was -0.646 (inactive); in [13] it was 19.4 (active). The z-score in [14] was 2.46 (inactive); in test [15] it was 0.784 (inactive); in [16], -1.43 (inactive); in test [17] it was 1.47; in test [18] it was -4.38 (inactive); in [19], -2.24 (inactive). In test [20], the z-score was -4.65.

For `CC(C)CNC(=O)[C@@]1(c2ccc([N+](=O)[O-])cc2)CC(=O)N(C2CCCCC2)[C@@H]1c1ccc(CO)cc1`, the composite z-score is 0.335 in test [1]; -0.0755 in test [6]; -0.153 in test [7]; 0.442 in test [8]; 0.0881 in test [9]; -0.158 in [10]. Further, the composite z-score in test [12] was found to be 0.164. For the same molecule, the z-score in test [2] was -2.21 (inactive); in test [3] it was 0.901 (inactive); in [4] it was 0.585 (inactive); in test [5] it was 0.142 (inactive); in test [11], 0.706 (inactive); in [13], 0.879 (inactive). The z-score in test [14] was -0.189 (inactive); in test [15] it was 0.0352 (inactive); in test [16], -0.013 (inactive); in test [17], 0.358; in test [18] it was 0.382 (inactive); in [19], 0.581 (inactive). In test [20], this molecule showed a z-score of 0.668.

As for `C=C(/C(=C/C[C@H](OC(=O)c1ccncc1)c1ccccc1OCCO)c1cnc2ccccc2c1)C(C)C`, the composite z-score in test [1] was found to be 0.733; in test [6] it was 1.81; in test [7], 0.0471; in [8], 1.06; in [9] it was 1.07; in test [10] it was 2.01. The same molecule gave a composite z-score in [12] of 0.313. Moreover, the z-score in [2] was -0.0956 (inactive); in [3] it was -0.91 (inactive); in test [4], 2.52 (inactive); in test [5], 1.5 (inactive); in test [11] it was -0.227 (inactive); in test [13], 11.1 (active). In addition, the z-score in test [14] was 1.86 (inactive); in test [15], 1.41 (inactive); in test [16], 0.553 (inactive); in test [17] it was 0.125; in test [18], -1.71 (inactive); in [19] it was -0.391 (inactive). Further, in test [20], the z-score was -0.914.

`CN1C(=O)C2C=CC(C(O)c3cc(C(F)(F)F)cc(C(F)(F)F)c3)N(NC(=O)OC(C)(C)C)C2C1=O` (stereo not given): the composite z-score in test [1] was found to be 0.135; in [6], 1.6; in [7], 0.29; in test [8] it was 0.49; in test [9] it was 1.32; in test [10], 0.433. Also, in test [12], the composite z-score is 0.363. Besides, the z-score in test [2] was -2.4 (inactive); in test [3], 0.999 (inactive); in [4], 0.0467 (inactive); in test [5], 0.587 (inactive); in [11], -1.13 (inactive); in test [13] it was -0.0698 (inactive). Besides, the z-score in [14] was 0.118 (inactive); in test [15], -0.548 (inactive); in test [16], 1.2 (inactive); in test [17], -0.636; in test [18], -0.694 (inactive); in test [19], -1.47 (inactive). For the same molecule, in test [20], the z-score was 1.5.

As for `CC(C)C(=C=CC[C@H](O)c1cccc(OCCO)c1)CCO`, the composite z-score in test [1] was 0.299; in test [6], -0.669; in [7], -0.224; in test [8] it was -0.513; in test [9], 0.15; in test [10], 0.688. The composite z-score in test [12] is -0.116. The z-score in test [2] is -1.25 (inactive); in test [3], -0.461 (inactive); in [4], 6.6 (inactive); in test [5], -0.253 (inactive); in [11] it was 1.09 (inactive); in test [13] it was 1.77 (inactive). The z-score was -1.04 (inactive) in [14]; -1.42 (inactive) in test [15]; -1.95 (inactive) in [16]; 0.28 in test [17]; -0.24 (inactive) in test [18]; 0.17 (inactive) in test [19]. In addition, in [20], the z-score is -1.29.
